Test system: Vero E6 infected with SARS-CoV-2
Assay: morphology score (similarity to uninfected cells); higher = more like uninfected cells
Details: 24 h

Compound	morphology score
CCN(CC)CCOCCOC(=O)C1(c2ccccc2)CCCC1 [carbetapentane] (10 µM)	0.363
CCOC(=O)[C@H](CCc1ccccc1)N[C@@H](C)C(=O)N1Cc2cc(OC)c(OC)cc2C[C@H]1C(=O)O [moexipril] (10 µM)	0.183
Cn1nnc(-c2ccc(-c3ccc(N4C[C@H](CO)OC4=O)cc3F)cn2)n1 [tedizolid] (10 µM)	0.127
O=C(O)c1cccnc1 [niacin] (10 µM)	0.195
Cn1c(C#N)ccc1-c1ccc2c(c1)C(C)(C)OC(=S)N2 [tanaproget] (10 µM)	0.0429
CNC(=O)[C@H]1O[C@@H](n2cnc3c(NCc4cccc(I)c4)ncnc32)[C@H](O)[C@@H]1O (10 µM)	0.156
C[C@H]1N=C(N(C)C)N=C(N)N1 [imeglimin] (10 µM)	0.0246
FC(F)(F)c1ccc(N2CCNCC2)nc1Cl (10 µM)	0.273
Fc1ccc(CNc2ncnc3ccc(F)cc23)cc1 [spautin-1] (10 µM)	-0.0451
CC(C)=CCC/C(C)=C/CC/C(C)=C/CC[C@]1(C)CCc2cc(O)cc(C)c2O1 [delta-tocotrienol] (10 µM)	0.0442
CC(C)CN(C[C@@H](OP(=O)(O)O)[C@H](Cc1ccccc1)NC(=O)O[C@H]1CCOC1)S(=O)(=O)c1ccc(N)cc1 [fosamprenavir] (10 µM)	-0.123
COc1cc2c(Nc3ccc(Cl)c(Cl)c3F)ncnc2cc1OC[C@@H]1C[C@@H]2CN(C)C[C@@H]2C1 (10 µM)	-0.291
COc1cc2/c(=N/c3ccc(Br)cc3F)nc[nH]c2cc1OCC1CCN(C)CC1 [vandetanib] (10 µM)	0.0459
C=CC(=O)N1CCC[C@@H](n2nc(-c3ccc(Oc4ccccc4)cc3)c3c(N)ncnc32)C1 [ibrutinib] (10 µM)	0.197
Cc1c(Cl)cccc1S(=O)(=O)Nc1nc(CC(=O)N2CCN(C)CC2)cs1 (10 µM)	-0.053
CCN1CCCC1CNC(=O)c1cc(S(=O)(=O)CC)c(N)cc1OC (stereo not drawn) [amisulpride] (10 µM)	0.114
CCC(CC)[C@H](NC(C)=O)[C@@H]1[C@H](O)[C@@H](C(=O)O)C[C@H]1NC(=N)N [peramivir] (10 µM)	0.00579

Compound	morphology score
O=C(O)C1=CCCN(CCOC(c2ccc(C(F)(F)F)cc2)c2ccc(C(F)(F)F)cc2)C1 (10 µM)	0.0171
COC(=O)[C@@H](N)CS [mecysteine] (10 µM)	-0.052
CC(C)(Oc1ccc(C(=O)c2ccc(Cl)cc2)cc1)C(=O)O [fenofibric-acid] (10 µM)	0.137
C=CC[C@]1(O)CC[C@H]2[C@@H]3CCC4=CC(=O)CCC4=C3C=C[C@@]21C [altrenogest] (10 µM)	0.0206
CCN(CCCc1ccccc1)CCCc1ccccc1 [alverine] (10 µM)	0.397
CCn1cc(C(=O)O)c(=O)c2cnc(N3CCCC3)nc21 [piromidic-acid] (10 µM)	0.0342
CN1C(=O)C(Cc2c[nH]c3ccccc23)NC1=S (stereo not drawn) [necrostatin-1] (10 µM)	0.186
CN(C)/C=N/c1c(I)cc(I)c(CCC(=O)O)c1I [iopodic-acid] (10 µM)	0.0727
N[C@@H](CCC(=O)N[C@@H](CSN=O)C(=O)NCC(=O)O)C(=O)O [S-nitrosoglutathione] (10 µM)	0.164
CC(=O)N1CC[N+](C)(C)CC1 [4-acetyl-1,1-dimethylpiperazinium] (10 µM)	0.103
O=c1[nH]c(=O)n([C@H]2C[C@H](O)[C@@H](CO)O2)cc1/C=C/Br [brivudine] (10 µM)	0.0102
CCOc1ccc(C[C@H]2NC(=O)CCSSC[C@@H](C(=O)N3CCC[C@H]3C(=O)N[C@@H](CCCN)C(=O)NCC(N)=O)NC(=O)[C@H](CC(N)=O)NC(=O)[C@H]([C@@H](C)O)NC(=O)[C@H]([C@@H](C)CC)NC2=O)cc1 [atosiban] (10 µM)	0.175
CCCCCCCCCCCCCCSCC(=O)O [tetradecylthioacetic-acid] (10 µM)	-0.0649
Cc1cc(O)c(-c2ccc([C@@H](C)CN)cc2)c2c1[nH]c(=O)c1sccc12 (0.833333 µM)	-0.046
CC(O)(P(=O)(O)O)P(=O)(O)O [etidronic-acid] (10 µM)	0.115
Fc1ccc2c(CCNCc3cccc(OCC(F)(F)C(F)F)c3)c[nH]c2c1 [idalopirdine] (10 µM)	-0.145
